Only a selection was taken, and hits are over-represented in it overall.
ROC1-CUL1 inh: inhibitors of human ROC1-CUL1 ubiquitin ligase activity | P62877+Q13616 | in vitro K48 di-Ub FRET, acceptor:donor ratio, 45 min | inhibition, % at 10 µM | hit rate 0.6% among 140,000 | AID 1347404; in the data active = inhibition above about 25%
Active calls of the source: *.

SMILES	ROC1-CUL1 inh
O=c1/c(=C\c2ccc(F)cc2)sc2n1C(c1ccc(Cl)cc1Cl)C1=C(N=2)c2ccccc2CC1 (stereo unspecified)	-5
O=C1c2ccccc2COC12OCc1ccccc12 (stereo unspecified)	-8
O=C1C(=O)N(c2nnc(SCc3ccccc3F)s2)C(c2ccc(Cl)cc2)C1C(=O)c1cc2ccccc2o1 (stereo unspecified)	-2
O=C1NN(c2cccc(Br)c2)C(=O)/C1=C\c1ccc(-c2ccc(C(=O)O)cc2)o1	60*
O=C1NC(=S)N(c2ccc(F)cc2)C(=O)/C1=C\c1ccc(N2CCOCC2)o1	-4
CCOc1ccc(/C=N\Nc2nc(C)c(C(C)=O)s2)cc1	9
CCc1ccc(S(=O)(=O)NCC(=O)O)cc1	7
O=C(Cc1c[nH]c2ccccc12)N1CCCC(CO)(CCOc2ccccc2)C1 (stereo unspecified)	1
N#CC1=C(C(F)(F)F)CC(c2ccco2)=NC1=S	91*
Cc1ccc(N2C(=O)/C(=C\c3ccc(-c4ccc(Br)cc4[N+](=O)[O-])o3)C(=O)N(c3ccccc3)C2=S)cc1C	56*
COc1cccc(C=C2C(=O)c3ccccc3C2=O)c1OC(C)C	-8
COc1ccc(S(=O)(=O)N=C2C=C(Sc3ccc(C)cc3)C(=O)c3ccccc32)cc1	-14
CC(=O)N(C)C1=C(N2CCCC2)C(=O)c2ccccc2C1=O	-6
O=C(O)CCCCCNc1n[nH]c(=O)[nH]c1=O	-3
N#CC1C(=N)Oc2cc(O)ccc2C1c1cccc(Cl)c1Cl (stereo unspecified)	0
Cc1ccccc1COc1c(Cl)cc(Cl)cc1/C=C1\SC(=N)NC1=O	6
CCOC(=O)c1cccc2c1N[C@@H](c1ccc(F)cc1)[C@H]1CC=C[C@@H]21	10
Cc1cccc(N2C(=O)/C(=C/c3cccn3-c3cccc(C(=O)O)c3)C(=O)NC2=S)c1	15
COC(=O)c1ccc(C(=O)OC)c(NC(=O)CCc2ccccc2)c1	-2
OCc1ccc(C#Cc2ccccc2)o1	81*
O=C1NN(c2cccc(F)c2)C(=O)/C1=C\c1cccc(OC(=O)c2cccs2)c1	27*
CNC(=S)Nc1ccc(C)cc1	4
COC(=O)NNc1ccnc2cc(Cl)ccc12	1
CCCC(C)NC(=O)c1cc(OC)c(OC)c(OC)c1 (stereo unspecified)	-5
COc1cc(CN2CCCC2)ccc1OCC(O)CN1CCCCCCC1 (stereo unspecified)	1
SMILES	ROC1-CUL1 inh
Cc1cccc(N=C2N=C(c3ccc([N+](=O)[O-])cc3)CS2)c1C	-6
CCS(=O)(=O)N1CCCC(C(=O)Nc2cccc(C(F)(F)F)c2)C1 (stereo unspecified)	4
Clc1ccc(-c2cnc3ccccc3n2)cc1	0
CC12CCCC3C(=O)C(Cl)(Cl)C(=O)N(c4ccccc41)C32 (stereo unspecified)	4
O=C1NC(=O)N(c2ccc(Cl)cc2)C2=NC(c3ccccc3F)=NC(C(F)(F)F)(C(F)(F)F)C12 (stereo unspecified)	2
C=C(C)COc1ccccc1C(=O)Nc1ccccc1	19
O=C1OC(/C=C/c2ccccc2)=NC/1=C\C=C\c1ccco1	-1
Cc1c(C(=O)O)cccc1-n1c(C)cc(/C=N/Nc2ccc([N+](=O)[O-])cn2)c1C	82*
O=C1NN(c2ccc(I)cc2)C(=O)/C1=C\c1ccccc1O	-7
O=C(Nc1ccc2nc(SCC(=O)N3CCCC3)sc2c1)c1cccc(Cl)c1	-2
CC(C)(C)c1ccc(S(=O)(=O)c2cnc(SCC(=O)Nc3ccc(F)c(Cl)c3)[nH]c2=O)cc1	-5
O=C1/C(=C/c2ccc(N3CCOCC3)cc2)SC(=Nc2ccccc2)N1CC1CCCO1 (stereo unspecified)	3
CCCCCN1CCCn2c1nc1c2c(=O)n(C)c(=O)n1C	-8
CNCc1ccc(OCc2ccc(Cl)cc2Cl)cc1	-6
CC(NC(=O)c1ccccc1F)c1ccccc1 (stereo unspecified)	-12
CCOc1ccc(C2CC(=O)NC3=C2C(=O)CC(C)(C)C3)cc1OC (stereo unspecified)	2
CN(Cc1nc2ccccc2s1)C(=O)Cn1nnnc1CN1CCCC1	11
COc1cc(CNc2ccc(N3CCCCC3)cc2)cc(Cl)c1OCc1cccs1	-1
O=C1C(Cl)=C(N2CCN(S(=O)(=O)c3ccc(Cl)cc3)CC2)C(=O)c2ccccc21	1
NN1C(=O)/C(=C/c2ccc(O)c(Br)c2)SC1=S	50*
O=S(=O)(Oc1c(Br)cc(Br)c2cccnc12)c1ccccc1	-14
Cc1cccc(OCC(=O)NNc2ccc([N+](=O)[O-])cc2[N+](=O)[O-])c1	30*
OCNc1nc2c3ccccc3nc(CCN3CCCCC3)n2n1	46*
COc1ccc(C(=O)Nc2ccc3nsnc3c2)cc1OC	-9
Cc1cc(C)n(Cc2nc(-c3c(C)ncc4c3CCN(CC3CC3)C4)no2)n1	37*
